Cy5 interf NS3h: counter-screen for HCV NS3 helicase inhibitors: fluorescence interference; 16,000 tested, 6% active; Cy5-dT15 DNA with NS3h; actives lie on both sides; signal over control mean, under 1 quenches; fluorescence interference ratio at 100 µM; AID 720488;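 active = compound fluorescence over control fluorescence at most 0.8, a quencher, or at least a set upper limit, an enhancer; inactive = ratio between 0.8 and the set upper limit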
HCV NS3h FP: hepatitis C NS3 helicase inhibition, primary screen; 16,000 tested, 1.6% active; inhibition, % at 100 µM; NS3h Cy5-dT15 DNA binding, fluorescence polarization;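 active = inhibition above the average over every tested compound plus 3 SD, cut at about 40% in these data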
* marks the source's active call; other numbers are inactive results. Sampled rows, rich in hits. Any-hit rate of the full collection: about 7.6%.

SMILES	Cy5 interf NS3h	HCV NS3h FP
CC(COc1ccccc1)NC(=O)c1nn2c(C(F)(F)F)cc(-c3ccccc3)nc2c1Br (stereo not given)	0.63*	10
Cc1cc(C)n2nc(-c3cccc(F)c3)cc2n1	0.93	7
Cc1ccc(C2=NN(C(=N)SC3CC(=O)N(c4ccc(F)cc4)C3=O)C(c3ccc(Br)cc3)C2)cc1 (stereo not given)	1.1	0
O=S(=O)(c1ccccc1C(O)(c1ccccc1)c1ccccc1)c1ccccc1C(O)(c1ccccc1)c1ccccc1	0.76*	6
CCc1ccc(OCC(=O)Nc2cccc(OC)c2)cc1	0.74*	14
O=C(COc1ccc(Cl)cc1Cl)Nc1cc(-c2ccc(F)cc2)[nH]n1	1.1	-5
Cc1ccc(C(=O)N/C(=C\c2ccco2)C(=O)Nc2ccccc2C)cc1	1	8
CC(/C=C1\SC(=S)N(C(Cc2ccccc2)C(=O)O)C1=O)=C\c1ccccc1 (stereo not given)	1	-2
O=C(Nc1nccs1)c1ccc(Oc2ccc(C(=O)Nc3nccs3)cc2)cc1	1.1	-1
CC(C(=O)O)N1C(=O)/C(=C/c2ccccc2)SC1=S (stereo not given)	1.2*	2
NC(=O)c1nn2c(c1Cl)NC(c1cccs1)CC2C(F)(F)F (stereo not given)	0.67*	0
O=C1OC(c2ccccc2)=C/C1=C/c1ccc(-c2ccc([N+](=O)[O-])cc2)o1	0.8*	12
Nc1ccc(C(=O)Nc2cccc3ccccc23)cc1	1.1	14
O/N=C\c1cn(-c2ccccc2)nc1-c1ccccc1	1	26
CCOC(=O)c1ccc(-c2ccc(C(=O)Nc3ccc(-c4nc5ccccc5s4)c(O)c3)o2)cc1	0.99	-5
O=C(Nc1ccc(N2CCOCC2)cc1)c1ccc2c(c1)OCCO2	1	-4
CN(C)c1ccc(-c2nc3cc(NC(=O)c4cc5ccccc5o4)ccc3o2)cc1	1	3
Cc1ccc(-n2c(=O)c3cc4c(=O)n(-c5ccc(C)c(C)c5)c(=O)c4c(C(=O)c4ccccc4)c3c2=O)cc1C	1.1	10
Cc1ccc(-c2cc(C(F)(F)F)n3nc(C(=O)OC(C)C)cc3n2)cc1	0.98	4
CCOc1ccc(C=C2C(=O)NC(=O)NC2=O)cc1OCC	1.1	18
CC(C1CC1)N(Cc1ccccc1)C(=O)Nc1cccc([N+](=O)[O-])c1 (stereo not given)	0.61*	7
O=C(/C=C\Nc1ccccc1[N+](=O)[O-])c1ccc2c(c1)OCO2	0.64*	48*
COc1ccc(-c2nc(-c3ccc(O)cc3)[nH]c2-c2ccc(OC)cc2)cc1	0.73*	7
C#CCOc1c(Br)cc(C2C(C(=O)OC)=C(C)NC3=C2C(=O)c2ccccc23)cc1OC (stereo not given)	1	1
COc1ccc(OC)c(NC(=O)COc2ccc(Br)cc2C)c1	1	-4
SMILES	Cy5 interf NS3h	HCV NS3h FP
COc1ccccc1C1CC(c2ccc(C)cc2)=NN1C(C)=O (stereo not given)	0.95	15
O=C(Nc1ccc(Cl)cc1)Nc1nnc(-c2cccc(F)c2)s1	0.99	2
O=C(c1nn2c(c1Br)NC(c1cccs1)CC2C(F)(F)F)N1CCOCC1 (stereo not given)	1.1	5
O=C(NC(=S)Nc1ccc(Cl)c(-c2nc3ccccc3o2)c1)c1ccco1	1.2*	11
O=C1/C(=C\c2cc(Cl)c(O)c(Cl)c2)SC(=S)N1c1ccccc1	1.1	-1
Cc1ccc(C(=O)Nc2cccc([N+](=O)[O-])c2C)cc1C	1	11
Cc1ccc(/C=C2\C=C(c3ccc(Cl)cc3)OC2=O)o1	0.99	27
O=C1C2C3C=CC(CC3)C2C(=O)N1/N=C\c1cc([N+](=O)[O-])cc(Br)c1O (stereo not given)	0.68*	10
CC(NC(=O)CN(c1ccccc1)S(=O)(=O)c1ccccc1[N+](=O)[O-])c1ccccc1 (stereo not given)	0.68*	20
O=C(Nc1ccc2c(c1)C(=O)N(c1ccccc1)C2=O)c1ccc2c(c1)C(=O)N(c1ccccc1)C2=O	1	-7
CCOc1ccc(N2C(=O)NC(=O)/C(=C/C=C/c3ccco3)C2=O)cc1	1	33
Cc1ccc(C(=O)Nc2nc3ccccc3n2Cc2ccc(Cl)cc2)cc1	1.1	-10
COc1cc(C=O)ccc1OCCOc1ccc(C)c(C)c1	0.87	11
Cc1ccc(N2C(=O)CC(NC3CCN(Cc4ccccc4)CC3)C2=O)cc1 (stereo not given)	1.3*	10
O=C(Oc1cccc([N+](=O)[O-])c1)c1ccc(-c2ccccc2)cc1	1	3
N#Cc1ccc(NC(=O)/C=C\C(=O)O)cc1	1.1	-20
COC(=O)c1c(C)oc2ccc(OCc3ccccc3Cl)cc12	0.89	8
CCc1ccccc1NC(=O)CN(c1ccc(OC)c(Cl)c1)S(C)(=O)=O	0.98	13
O=C1C(=O)N(Cc2ccccc2)C(c2ccc(Cl)cc2)C1=C(O)c1ccccc1 (stereo not given)	1	8
CCN(CC)c1ccc(C(=O)Nc2nccs2)cc1	0.98	13
O=C(O)CCC(=O)Nc1ccc2nn(-c3ccccc3)nc2c1	1	3

Source: PubChem (Milwaukee Institute for Drug Discovery)
